104 molecules from PubChem BioAssay AID504843 (Broad Institute, 2011) can be followed below.

The campaign covered roughly 1,200 compounds. About 360 (30%) were called active. The rule behind the calls is not given here. Not all results are given here. Results with a measured potency or affinity are listed apart.

The nature of this assay: antibacterial activity by ATP level – BacTiter-Glo luminescence, cherry-picked samples, counter-screen, dose response (AID 504843).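 Note: growth measured after 8 h incubation at 30 °C.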 The settings on record: bacterial growth; series mostly up to 15 µM.
As for `CC(C)c1ccc(OCC(=O)NC2=NCCS2)cc1`, the molecule was called inactive.
As to `COc1ccc(-c2noc(CSc3nnc(-c4ccncc4)n3-c3ccc(F)cc3)n2)cc1OC`, the molecule was called inactive.
Then `CCCCN1CC(COCc2ccccc2)Oc2cccc(N3CCCC3)c2S1(=O)=O` (centres undefined), with “inactive”; and `S=C(NCCCn1ccnc1)Nc1cccc(Cl)c1`, with “inactive”.
`O=C(CCCCCNC(=O)c1ccccc1)C[N+](=O)[O-]`: the outcome was inactive.
As to `CN1CC(c2ccccc2Cl)C2(COc3ccccc3C2=O)C12C(=O)Nc1ccccc12` (centres undefined), the molecule was classed as inactive.
As to `CCC1=C(c2ccc(C)cc2)S(=O)(=O)N=C1N1CCC(C(=O)NCCCN2CCCCC2C)CC1` (centres undefined), the outcome was inactive.
Then `COc1ccc2[nH]c3c(=O)n(CCN4CCOCC4)cnc3c2c1`, with “inactive”; and `O=C1/C(=C/c2cccnc2)Oc2cc(OS(=O)(=O)c3ccccc3)ccc21`, with “inactive”.
Regarding `CN(C)C(=S)Nc1ccc2ccccc2c1`, the call was inactive.
The entry for `COc1ccc(NS(=O)(=O)c2ccc(NC(=O)Cc3cccs3)cc2)cc1` is “inactive”; for `CCN(CC)C(=O)Cn1cc(C(=O)C(=O)NCCCn2ccnc2)c2ccccc21` it is “inactive”; for `O=C(NCC1CCCO1)C(c1cccs1)N(C(=O)c1ccc(CN2CCOCC2)o1)c1ccc(Cl)cc1` (centres undefined) it is “inactive”.
For the molecule `O=C1CCCC2=C1C(c1cccs1)CC(=O)N2c1ccc(F)cc1` (centres undefined), the molecule was called inactive.
Turning to `O=C1CCCC2=C1CC(C(=O)OCc1ccccc1)C(=O)N2Cc1ccccc1` (centres undefined), the molecule was classed as inactive.
The entry for `Cc1ccc[n+](CC(=O)c2cc3ccccc3oc2=O)c1` is “inactive”.
The entry for `O=C1Nc2ccc(S(=O)(=O)NCCCO)c3cccc1c23` is “inactive”; for `Cc1ccc(S(=O)(=O)Nc2c(C)n(C)n(-c3ccccc3)c2=O)cc1C(=O)NCc1ccco1` it is “inactive”; for `Cc1ccc(C(=O)CN2/C(=C(\O)c3ccccc3)C(=O)c3ccccc3S2(=O)=O)c(C)c1` it is “inactive”.
Regarding `CCn1c(C)nc2cc(C(=O)N/N=C/c3ccc(OC)c(O)c3)ccc21`, the molecule was called inactive.
On to `O=C(Cc1ccccc1)Nc1ccc2oc(=O)ccc2c1`, for which the molecule was classed as inactive.
Then `COc1cccc(-c2nn(-c3ccccc3)cc2CN(C)C(C)c2ccncn2)c1` (centres undefined), with “inactive”.
For `O=S(=O)(N1CCCCC1)N1CCN(c2ccccc2F)CC1`, the molecule was classed as inactive.
For `CCOC(=O)c1cnn(-c2cc(C)c3ccccc3n2)c1N`, the outcome was inactive.
Then `O=C(CSc1cccc2cccnc12)N/N=C/c1ccncc1`, with “inactive”; and `CCn1nc(-c2ccccc2)c2nc3ccccc3nc21`, with “inactive”; and `Cc1cc(C(F)F)n2nc(C(=O)Nc3c(F)cc(F)cc3Br)nc2n1`, with “inactive”.
Take `Cn1c(N)c(C(=O)COC(=O)c2nc(Cl)ccc2Cl)c(=O)n(C)c1=O`: the molecule was classed as inactive.
The entry for `CC(C)N(c1ccccc1)c1ccc(NC(=O)COC(=O)CCN2C(=O)c3cccc([N+](=O)[O-])c3C2=O)cc1` is “inactive”.
Then `CN1CCCC(OC(=O)CCCCC(=O)OC2CCCN(C)C2)C1` (centres undefined), with “inactive”.
With `O=C(CN1CCC(c2nc3ccccc3s2)CC1)NCc1cccs1`, the call was inactive.
On to `O=C(NCc1cccs1)Nc1cccc(Cl)c1`, for which the result was inactive.
In the case of `COc1cc(/C=C2\C(=N)N3N=C(S(C)(=O)=O)SC3=NC2=O)ccc1OS(=O)(=O)c1ccc(C)cc1`, the molecule was classed as inactive.
Then `COc1ccccc1NC(=O)C1=C(C)Nc2ncnn2C1c1ccc(C)o1` (centres undefined), with “inactive”; and `Cc1cc(C(=O)CSc2nnc(-c3ccc4c(c3)OCO4)o2)c(C)n1-c1ccc(F)cc1`, with “inactive”.
Then `Cc1cccc2c1cnn2C(=O)CCC(=O)N1CC(C)CC(C)C1` (centres undefined), with “inactive”.
For the molecule `CCC(C)N1CCC2(CC1)N=c1c(c3c4c5c(C)c(O)c3c(O)c1=NC(=O)C(C)=CC=C[C@H](C)[C@H](O)[C@@H](C)[C@@H](O)[C@@H](C)[C@H](OC(C)=O)[C@H](C)[C@@H](OC)C=CO[C@@](C)(O5)C4=O)N2` (some centres undefined), the outcome was inactive.
Take `O=C(Nc1ccncc1)c1ccc(Cl)c(Cl)c1`: the outcome was inactive.
As to `O=C(Nc1cccc(NC(=O)c2cccnc2)c1)c1ccccc1`, the molecule was called inactive.
Then `NC(=O)C1CCN(C(=O)c2ccco2)CC1`, with “inactive”; and `Cc1ccc2c(C)nc(/N=C(\N)NC(=O)N3c4ccccc4Sc4ccccc43)nc2c1`, with “inactive”.
The entry for `CNC(=O)C(=O)NCCN1CCN(S(=O)(=O)c2ccc3ccccc3c2)CC1` is “inactive”.
Turning to `O=C(CCc1nnc2ccc(NCc3ccco3)nn12)N1CCN(c2ccccc2)CC1`, the call was inactive.
Consider `O=C(CCSc1ccccc1)N1CCN(C(=O)c2ccco2)CC1`, for which the call was inactive.
The entry for `CC(=O)c1ccc(-c2cccc(-c3nc4ccccn4c3NC3CCCCC3)c2)cc1` is “inactive”; for `CCOC(=O)c1sc(NC(=O)CCN2C(=O)c3cccc([N+](=O)[O-])c3C2=O)c(C(=O)OCC)c1C` it is “inactive”; for `C#CCn1c(O)c(N=NC(=O)C(O)c2ccccc2)c2ccccc21` (centres undefined) it is “inactive”.
The entry for `COc1ccc(C(=O)Nc2c3c(nn2-c2ccc(Cl)cc2)CS(=O)(=O)C3)cc1` is “inactive”; for `c1ccc(Nc2nc(Nc3ccccc3)nc(N3CCNCC3)n2)cc1` it is “inactive”; for `Cc1ccc(Nc2nnns2)cc1C` it is “inactive”.
Then `Cc1cc(=O)oc2cc(O)cc(O)c12`, with “inactive”; and `O=C(Nc1nnc(S(=O)(=O)N2CCCCCC2)s1)c1ccccc1Br`, with “inactive”.
As for `CSc1ccccc1OCc1cc(C(=O)N(C)Cc2c(C)n[nH]c2C)no1`, the molecule was called inactive.
With `CCc1ccc2c(CSc3nnnn3C)cc(=O)oc2c1`, the call was inactive.
The entry for `Cc1ncc(CN2CCN(CCC(C)C)C(CCO)C2)s1` (centres undefined) is “inactive”.
The entry for `CC(=O)C1C(c2ccc(Cl)cc2)NC(=O)NC1(O)C(F)(F)F` (centres undefined) is “inactive”; for `Cc1cc(=O)[nH]c(Sc2c(-c3ccccc3)c3ccccc3[nH]c2=O)n1` it is “inactive”; for `Cc1cc(C)n(CCC(=O)N/N=C/c2c(O)ccc3ccccc23)n1` it is “inactive”.
Then `COC(=O)[C@H]1[C@H]2C[C@H]3c4[nH]c5ccccc5c4CCN3C[C@@H]2CC[C@@H]1O`, with “inactive”.
With `CCC(=O)NC(c1ccccc1Cl)c1c(O)ccc2ccccc12` (centres undefined), the molecule was classed as inactive.
The entry for `Cc1ccsc1C1C(C#N)=C(N)OC2=C1C(=O)CC(C)C2` (centres undefined) is “inactive”.
Then `COc1cccc(C2CC(c3c(-c4ccccc4)c4cc(Cl)ccc4[nH]c3=O)=NN2S(C)(=O)=O)c1OC` (centres undefined), with “inactive”; and `CCn1c(SCC(=O)Nc2ccc(F)cc2)nnc1-c1cnccn1`, with “inactive”; and `CNC1=CC(=O)CC(c2ccccc2)C1` (centres undefined), with “inactive”.
In the case of `COc1ccc(OCc2nnc3n2N=C(c2ccccc2)C(CC(=O)O)S3)cc1` (centres undefined), the molecule was called inactive.
The entry for `Cn1cccc1CNCC(O)c1ccccc1` (centres undefined) is “inactive”; for `CN(C)S(=O)(=O)c1cccc(NC(=O)C2CCN(S(=O)(=O)c3cccs3)CC2)c1` it is “inactive”; for `Cn1c(SCC(=O)NCc2cccs2)nnc1-c1ccc(S(=O)(=O)N2CCCC2)cc1` it is “inactive”.
Then `CCCCn1c(N)c(N(CC)C(=O)c2ccc(Cl)c(Cl)c2)c(=O)[nH]c1=O`, with “inactive”; and `CCCCCN(C(=O)CCC(=O)OCC(=O)N(C)Cc1ccc(C)cc1)c1c(N)n(CCCC)c(=O)[nH]c1=O`, with “inactive”.
With `CC1(C)CC(NC(=O)c2ccc(-c3ccc([N+](=O)[O-])cc3)o2)CC(C)(C)N1`, the outcome was inactive.
Then `CC(O)(CC(=O)CC(=O)c1ccccc1)c1ccccc1` (centres undefined), with “inactive”.
Then `COc1ccc(C2CC(=O)c3cnc(NC(=O)c4ccccc4)nc3C2)c(OC)c1` (centres undefined), with “inactive”; and `S=c1[nH]nc(-c2cccnc2)n1C1CCCCC1`, with “inactive”; and `COCc1cc(=O)[nH]c2cc(NC(=O)C(F)(F)F)c(C)cc12`, with “inactive”.
The entry for `CCOc1ccccc1C1C(C(N)=O)=C(C)Nc2nc(-c3ccccc3Cl)nn21` (centres undefined) is “inactive”; for `COc1ccc(C2C(C#N)=C(N)Oc3c2sc2nc(C)cc(C)c32)cc1` (centres undefined) it is “inactive”; for `Cc1cc(-n2c(C)cc(C(=O)COc3cccnc3[N+](=O)[O-])c2C)no1` it is “inactive”.
Consider `Cc1ccc2cccc(OCC(=O)N3CCc4ccccc43)c2n1`, for which the result was inactive.
Take `CC(C)C[C@H]1C(=O)N2CCC[C@H]2[C@]2(O)O[C@](NC(=O)[C@@H]3C=C4c5cccc6[nH]c(Br)c(c56)CC4N(C)C3)(C(C)C)C(=O)N12` (some centres undefined): the outcome was inactive.
The entry for `CCC(C)OC1OC(CO)C(O)C(O)C1NC(C)=O` (centres undefined) is “inactive”; for `Cc1ccc(C(=O)N/C(=C\c2ccc(C(C)C)cc2)C(=O)NCCCN2CCOCC2)cc1` it is “inactive”.
Then `CC(C)OC(=O)c1c(NC(=O)c2ccco2)sc2c1CCCC2`, with “inactive”; and `COc1ccc(S(=O)(=O)N2CCCOC2CNC(=O)C(=O)NCCCN2CCOCC2)cc1` (centres undefined), with “inactive”; and `CCOC(=O)c1c(NC(=O)CCC(=O)O)sc2c1CC(C)(C)OC2`, with “inactive”.
The entry for `O=C1OCc2ccc(NC(=O)C3CC3)cc21` is “inactive”; for `Cc1cc(NC(=O)C2CC2)ccc1NC(=O)c1cccs1` it is “inactive”; for `COc1ccc(-c2nc(C#N)c(NCC3CCCO3)o2)cc1OC` (centres undefined) it is “inactive”.
On to `CCOC(=O)CSc1cc(CS(C)(=O)=O)nc(-c2ccccn2)n1`, for which the molecule was classed as inactive.
`CC1CCN(CC[C@H]2CCCN2S(=O)(=O)c2cccc(O)c2)CC1`: the call was inactive.
Then `Cc1ccc(C(=O)c2cnc3ccccc3c2-c2ccccc2)cc1`, with “inactive”; and `CN(C)CCCNC(=O)C(=O)NCC1CCCO1` (centres undefined), with “inactive”.
Turning to `CN(C(=O)c1cc2sccc2n1C)C1CCCCC1`, the molecule was classed as inactive.
Then `Cc1nn(Cc2ccccc2)c(C)c1NC(=O)c1noc2c1CCc1ccccc1-2`, with “inactive”.
The entry for `Cc1ccc(Cn2nc(C)c(NC(=O)c3cc(C)no3)c2C)cc1` is “inactive”; for `O=C(CCCc1ccccc1)Nc1ccc2c(c1)OCCO2` it is “inactive”; for `O=C(NCCc1ccccc1)c1n[nH]c2ccccc12` it is “inactive”.
Take `Cc1ccc(-n2c3nc(=O)[nH]c(=O)c-3cc3c(C)nn(-c4ccccc4)c32)c(C)c1`: the call was inactive.
For the molecule `N#Cc1cn(CC(=O)N2CCCc3ccccc32)c2ccccc12`, the outcome was inactive.
On to `CC1CCc2nc(N)c(C#N)c(-c3ccncc3)c2C1` (centres undefined), for which the result was inactive.
As to `COc1ccc(-c2ccc(-c3noc(-c4ccccc4OC)n3)c(OC)n2)cc1`, the result was inactive.
As to `CC(C)c1cc(C(=O)NCc2ccco2)no1`, the call was inactive.
The entry for `CCN(CC)S(=O)(=O)c1ccc(S(=O)(=O)Nc2ccc3c(c2)oc2ccccc23)cc1` is “inactive”; for `C/C(=C\C(=O)OCCCCCCCCC(=O)O)C[C@@H]1OC[C@H](C[C@@H]2O[C@H]2[C@@H](C)[C@H](C)O)[C@@H](O)[C@H]1O` it is “inactive”.
